Inconclusive results are not listed. Entries that show only a call come without a potency. Activity calls are given as the source filed them. Unless noted, the call rests on the fitted dose curve; in most records, active means well fitted curve in the direction sought with a large enough effect in the repeat runs; inconclusive means weak or mixed curves; inactive means no such curve, though single readings can be large; an effect the other way counts as inactive or inconclusive.
What was measured:
[1] = biological target: Acetylcholinesterase (Homo sapiens) (UniProt P22303); experiment: Acetylcholinesterase (AChE) small molecule antagonists: enzyme-based qHTS assay (AID 1347397; calls by dose curve; further: nearly all actives have a fitted effect of over 55% in size; further: potency means the concentration at half of the fitted maximal effect); conditions: Potency: AChE enzyme activity inhibition
Chain of Acetylcholinesterase (Homo sapiens) (P22303 whole entry, looked up): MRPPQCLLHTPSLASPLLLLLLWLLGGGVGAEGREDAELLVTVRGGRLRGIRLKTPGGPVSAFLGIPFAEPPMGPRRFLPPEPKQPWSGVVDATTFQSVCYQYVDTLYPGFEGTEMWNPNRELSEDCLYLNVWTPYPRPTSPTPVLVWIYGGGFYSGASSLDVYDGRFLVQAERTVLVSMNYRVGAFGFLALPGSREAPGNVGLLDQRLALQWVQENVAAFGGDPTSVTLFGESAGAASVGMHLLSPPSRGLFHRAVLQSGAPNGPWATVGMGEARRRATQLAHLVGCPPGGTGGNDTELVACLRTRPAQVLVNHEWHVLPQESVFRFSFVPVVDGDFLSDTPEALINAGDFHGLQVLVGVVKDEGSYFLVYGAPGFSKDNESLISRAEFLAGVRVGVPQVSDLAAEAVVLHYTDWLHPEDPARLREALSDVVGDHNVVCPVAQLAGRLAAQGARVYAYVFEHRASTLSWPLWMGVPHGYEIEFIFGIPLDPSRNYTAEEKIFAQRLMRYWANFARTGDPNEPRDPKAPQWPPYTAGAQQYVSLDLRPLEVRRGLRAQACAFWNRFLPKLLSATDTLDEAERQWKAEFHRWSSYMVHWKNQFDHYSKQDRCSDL
In short: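 Recombinant human AChE, dispensed at 50 mU/mL, was preincubated with Tox21 10K compounds or DMSO vehicle for 30 min at room temperature. DTNB plus acetylthiocholine was then added, and thiocholine was measured colorimetrically after a further 10 min.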

[2] = biological target: Acetylcholinesterase (Homo sapiens) (UniProt P22303); experiment: Acetylcholinesterase (AChE) small molecule antagonists: fluorescence cell-based qHTS assay (AID 1347398; calls by dose curve; further: nearly all actives have a fitted effect of over 50% in size; further: potency means the concentration at half of the fitted maximal effect); conditions: Potency: AChE activity
In short: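 Human SH-SY5Y cells were plated overnight at 37 C, exposed to compound for 30 min at 37 C, 5% CO2, then given acetylthiocholine plus Thiolite Green for 40 min at room temperature; thiocholine fluorescence (Ex/Em 490/520 nm) reports endogenous AChE activity.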

[3] = biological target: Acetylcholinesterase (Homo sapiens) (UniProt P22303); experiment: Acetylcholinesterase (AChE) small molecule antagonists: enzyme-based qHTS assay with human liver microsomes (AID 1347399; calls by dose curve; further: nearly all actives have a fitted effect of over 60% in size; further: potency means the concentration at half of the fitted maximal effect); conditions: Potency: qHTS inhibition
In short: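 Recombinant human AChE (50 mU/mL in the enzyme mix) and human liver microsomes (0.25 mg/mL final) were preincubated with compound and NADPH (0.25 mg/mL final) for 30 min at 37 C. Acetylthiocholine/DTNB was then added; thiocholine was read colorimetrically after 10 min at room temperature.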

[4] = biological target: Cytochrome P450 2C9 (Homo sapiens) (UniProt P11712); experiment: Cytochrome P450 Family 2 Subfamily C Member 9 (CYP2C9) small molecule antagonists: luciferase reporter qHTS assay (AID 1671198); further: nearly all actives have a fitted effect of over 50% in size; further: potency means the concentration at half of the fitted maximal effect
Chain of Cytochrome P450 2C9 (Homo sapiens) (P11712 whole entry, looked up): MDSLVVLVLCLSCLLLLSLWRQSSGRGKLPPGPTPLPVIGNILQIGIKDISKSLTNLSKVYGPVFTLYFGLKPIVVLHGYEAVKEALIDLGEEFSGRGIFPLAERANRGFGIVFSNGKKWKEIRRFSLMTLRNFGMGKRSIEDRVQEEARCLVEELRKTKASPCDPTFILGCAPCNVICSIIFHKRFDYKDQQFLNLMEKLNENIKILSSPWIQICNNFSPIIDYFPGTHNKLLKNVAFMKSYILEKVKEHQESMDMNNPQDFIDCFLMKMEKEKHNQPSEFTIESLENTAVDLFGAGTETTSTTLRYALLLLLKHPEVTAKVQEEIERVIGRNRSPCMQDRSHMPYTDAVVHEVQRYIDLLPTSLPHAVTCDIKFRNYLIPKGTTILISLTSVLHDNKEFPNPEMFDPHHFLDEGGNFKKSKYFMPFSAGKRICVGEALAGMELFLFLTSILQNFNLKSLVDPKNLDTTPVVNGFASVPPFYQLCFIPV
In short: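 CYP2C9 activity was measured with a P450-Glo proluciferin substrate. Enzyme–substrate mix was held with compound for 10 min at room temperature, then NADPH regeneration solution was added for 1 h at 37C. Luciferin product was read as luminescence.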

[5] = biological target: Cytochrome P450 1A2 (Homo sapiens) (UniProt P05177); experiment: Cytochrome P450 Family 1 Subfamily A Member 2 (CYP1A2) small molecule antagonists: luciferase reporter qHTS assay (AID 1671199); further: nearly all actives have a fitted effect of over 50% in size; further: potency means the concentration at half of the fitted maximal effect
Chain of Cytochrome P450 1A2 (Homo sapiens) (P05177 whole entry, looked up): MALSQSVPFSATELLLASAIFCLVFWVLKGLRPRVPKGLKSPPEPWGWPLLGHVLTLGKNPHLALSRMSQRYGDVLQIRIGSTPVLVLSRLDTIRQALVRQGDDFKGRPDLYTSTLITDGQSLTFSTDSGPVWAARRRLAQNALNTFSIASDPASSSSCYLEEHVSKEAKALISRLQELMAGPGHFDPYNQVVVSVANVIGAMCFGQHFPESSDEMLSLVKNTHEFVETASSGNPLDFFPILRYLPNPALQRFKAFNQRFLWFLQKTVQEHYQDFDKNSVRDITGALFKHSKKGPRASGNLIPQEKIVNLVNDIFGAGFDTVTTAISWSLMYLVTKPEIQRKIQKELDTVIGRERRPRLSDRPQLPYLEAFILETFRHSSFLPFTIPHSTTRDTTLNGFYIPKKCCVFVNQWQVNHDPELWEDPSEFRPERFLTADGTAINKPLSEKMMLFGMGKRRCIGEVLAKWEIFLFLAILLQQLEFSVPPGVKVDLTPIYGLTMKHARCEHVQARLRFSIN
In short: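 Signal from luciferin formed by CYP1A2 from a proluciferin substrate is read as luminescence, expressed in relative luminescence units. Compounds sit with enzyme 10 min, NADPH-driven reaction runs 1 h, all at room temperature.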

[6] = biological target: Voltage-gated inwardly rectifying potassium channel KCNH2 (Homo sapiens) (UniProt Q12809); experiment: Human Ether-a-go-go-Related Gene (hERG) channel small molecule antagonists: fluorescence cell-based qHTS assay (AID 1671200);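 further: hERG-expressing U2OS cells given a thallium stimulus after FluxOR II dye loading; series mostly up to about 77 µM; nearly all actives have a fitted effect of over 50% in size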
Chain of Voltage-gated inwardly rectifying potassium channel KCNH2 (Homo sapiens) (Q12809 whole entry, looked up): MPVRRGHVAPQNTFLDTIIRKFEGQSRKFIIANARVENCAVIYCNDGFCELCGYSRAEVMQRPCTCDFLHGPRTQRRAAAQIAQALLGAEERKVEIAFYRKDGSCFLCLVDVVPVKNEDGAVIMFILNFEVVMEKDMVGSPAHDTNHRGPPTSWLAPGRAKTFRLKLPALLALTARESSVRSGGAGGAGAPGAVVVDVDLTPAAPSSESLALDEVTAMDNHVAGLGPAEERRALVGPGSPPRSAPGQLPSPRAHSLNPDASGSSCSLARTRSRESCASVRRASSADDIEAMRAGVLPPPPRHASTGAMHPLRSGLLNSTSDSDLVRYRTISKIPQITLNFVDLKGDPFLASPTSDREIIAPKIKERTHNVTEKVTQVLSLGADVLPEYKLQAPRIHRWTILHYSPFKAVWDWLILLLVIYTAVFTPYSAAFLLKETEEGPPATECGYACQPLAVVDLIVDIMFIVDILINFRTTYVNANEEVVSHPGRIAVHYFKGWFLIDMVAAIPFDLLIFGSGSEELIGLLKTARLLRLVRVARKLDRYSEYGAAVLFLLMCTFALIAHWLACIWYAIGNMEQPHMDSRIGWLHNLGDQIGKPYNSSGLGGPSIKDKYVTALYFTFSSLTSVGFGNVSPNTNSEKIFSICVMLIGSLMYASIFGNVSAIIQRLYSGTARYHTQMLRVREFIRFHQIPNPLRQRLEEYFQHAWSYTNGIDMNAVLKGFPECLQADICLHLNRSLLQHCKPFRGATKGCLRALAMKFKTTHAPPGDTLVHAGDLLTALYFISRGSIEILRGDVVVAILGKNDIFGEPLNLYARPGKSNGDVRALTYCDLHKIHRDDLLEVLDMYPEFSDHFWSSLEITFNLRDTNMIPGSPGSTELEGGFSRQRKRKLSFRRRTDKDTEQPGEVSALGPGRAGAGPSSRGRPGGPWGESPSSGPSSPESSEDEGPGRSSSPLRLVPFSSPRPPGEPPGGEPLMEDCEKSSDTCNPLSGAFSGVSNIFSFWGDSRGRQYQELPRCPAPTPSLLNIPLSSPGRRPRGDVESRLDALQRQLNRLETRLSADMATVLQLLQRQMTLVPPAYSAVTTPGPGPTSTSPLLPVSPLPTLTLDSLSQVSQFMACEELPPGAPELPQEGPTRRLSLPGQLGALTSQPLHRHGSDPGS
In short: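 Kinetic two-minute fluorescence traces, sampled at 1 s, were collected following thallium stimulus of U2OS cells (1000 per well) that had been cultured overnight at 37 C and loaded with FluxOR II.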

[7] = biological target: Cytochrome P450 2C19 (Homo sapiens) (UniProt P33261); experiment: Cytochrome P450 Family 2 Subfamily C Member 19 (CYP2C19) small molecule antagonists: luciferase reporter qHTS assay (AID 1671197); further: nearly all actives have a fitted effect of over 65% in size; further: potency means the concentration at half of the fitted maximal effect
Chain of Cytochrome P450 2C19 (Homo sapiens) (P33261 whole entry, looked up): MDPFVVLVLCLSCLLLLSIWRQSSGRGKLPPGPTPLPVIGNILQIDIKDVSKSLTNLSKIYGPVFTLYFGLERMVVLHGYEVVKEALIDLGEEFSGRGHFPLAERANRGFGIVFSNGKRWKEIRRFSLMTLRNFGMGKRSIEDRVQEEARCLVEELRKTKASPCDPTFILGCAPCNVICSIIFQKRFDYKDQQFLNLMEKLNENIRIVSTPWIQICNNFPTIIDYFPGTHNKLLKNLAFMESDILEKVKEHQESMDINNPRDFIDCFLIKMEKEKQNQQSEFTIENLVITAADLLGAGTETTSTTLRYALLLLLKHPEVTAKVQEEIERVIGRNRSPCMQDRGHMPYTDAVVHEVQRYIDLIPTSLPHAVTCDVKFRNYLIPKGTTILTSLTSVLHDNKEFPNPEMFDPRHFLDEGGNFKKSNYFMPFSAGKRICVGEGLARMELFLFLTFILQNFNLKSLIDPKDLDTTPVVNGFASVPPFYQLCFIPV
In short: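 Luminescent readout of CYP2C19 activity: luciferin product detected 20 min after adding detection reagent. Before that, compound and enzyme-substrate mix preincubated 10 min at room temperature; NADPH-regenerating system started a 1 h, 37C reaction. Ketoconazole as positive control.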

[8] = biological target: Cytochrome P450 3A4 (Homo sapiens) (UniProt P08684); experiment: Cytochrome P450 Family 3 Subfamily A Member 4 (CYP3A4) small molecule antagonists: luciferase reporter qHTS assay (AID 1671201); further: nearly all actives have a fitted effect of over 50% in size; further: potency means the concentration at half of the fitted maximal effect
Chain of Cytochrome P450 3A4 (Homo sapiens) (P08684 whole entry, looked up): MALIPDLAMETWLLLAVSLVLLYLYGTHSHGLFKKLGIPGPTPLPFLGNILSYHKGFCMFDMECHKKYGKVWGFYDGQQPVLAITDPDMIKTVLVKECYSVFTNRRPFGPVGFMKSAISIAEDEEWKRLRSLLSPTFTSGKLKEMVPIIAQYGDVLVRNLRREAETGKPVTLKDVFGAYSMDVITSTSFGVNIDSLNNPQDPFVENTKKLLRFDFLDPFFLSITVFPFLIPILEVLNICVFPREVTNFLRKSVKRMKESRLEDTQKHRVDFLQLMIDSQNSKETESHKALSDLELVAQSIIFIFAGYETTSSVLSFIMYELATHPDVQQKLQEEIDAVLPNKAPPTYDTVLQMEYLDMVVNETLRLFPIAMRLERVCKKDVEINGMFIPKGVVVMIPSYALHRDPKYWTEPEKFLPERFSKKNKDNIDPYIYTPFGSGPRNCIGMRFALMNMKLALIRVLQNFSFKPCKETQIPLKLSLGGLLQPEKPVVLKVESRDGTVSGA
In short: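 Proluciferin-to-luciferin conversion by CYP3A4, NADPH-regenerated, 1 h RT; luminescence read as RLU. Ketoconazole as control.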

[9] = biological target: Cytochrome P450 2D6 (Homo sapiens) (UniProt P10635); experiment: Cytochrome P450 Family 2 Subfamily D Member 6 (CYP2D6) small molecule antagonists: luciferase reporter qHTS assay (AID 1671196); further: nearly all actives have a fitted effect of over 50% in size; further: potency means the concentration at half of the fitted maximal effect
Chain of Cytochrome P450 2D6 (Homo sapiens) (P10635 whole entry, looked up): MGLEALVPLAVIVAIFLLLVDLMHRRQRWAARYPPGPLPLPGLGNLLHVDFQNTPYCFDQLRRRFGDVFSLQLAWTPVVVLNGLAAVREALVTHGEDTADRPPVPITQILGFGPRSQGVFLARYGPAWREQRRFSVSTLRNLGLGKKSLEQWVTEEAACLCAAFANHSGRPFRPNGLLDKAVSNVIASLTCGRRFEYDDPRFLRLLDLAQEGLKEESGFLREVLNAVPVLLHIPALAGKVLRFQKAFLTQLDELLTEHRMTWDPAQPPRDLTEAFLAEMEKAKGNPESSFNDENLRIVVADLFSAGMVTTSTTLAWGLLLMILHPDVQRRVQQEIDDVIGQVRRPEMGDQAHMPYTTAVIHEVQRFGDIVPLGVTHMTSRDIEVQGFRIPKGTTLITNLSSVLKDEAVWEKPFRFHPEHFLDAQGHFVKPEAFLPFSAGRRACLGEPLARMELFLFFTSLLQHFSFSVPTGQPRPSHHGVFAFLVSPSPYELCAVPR
In short: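 Inhibition of CYP2D6 was gauged by loss of luminescence, since light produced tracks the luciferin generated from a proluciferin substrate. A 10 min room-temperature preincubation preceded 1 h NADPH-supported turnover.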

Structure (SMILES)	Potency [1]	Potency [2]	Potency [3]	Potency [4]	Potency [5]	Potency [6]	Potency [7]	Potency [8]	Potency [9]
CCC1COC(Cn2cncn2)(c2ccc(Cl)cc2Cl)O1 (stereo not drawn)	inactive	inactive	inactive	6.33 µM (active)	28.3 µM (active)	inactive	–	–	–
CNN	inactive	inactive	inactive	inactive	inactive	inactive	inactive	inactive	–
BrCC(Br)(Br)Br	inactive	inactive	inactive	inactive	inactive	inactive	–	inactive	inactive
C=CC(=C)C	inactive	inactive	inactive	inactive	inactive	inactive	–	inactive	inactive
CCOP(=S)(NC(C)C)Oc1ccccc1C(=O)OC(C)C (stereo not drawn)	inactive	inactive	inactive	1.42 µM (active)	8.94 µM (active)	inactive	–	0.71 µM (active)	–
CSC(C)(C)/C=N/O	inactive	inactive	inactive	inactive	inactive	inactive	–	inactive	inactive
CN1C(=O)[C@@H](NC(=O)c2cc3ccccc3[nH]2)N=C(c2ccccc2)c2ccccc21	inactive	inactive	inactive	4.9 µM (active)	inactive	–	–	inactive	inactive
CO/N=C(\C(=O)OC)c1ccccc1CO/N=C(\C)c1cccc(C(F)(F)F)c1	inactive	inactive	inactive	8.94 µM (active)	17.8 µM (active)	inactive	3.56 µM (active)	–	–
CCNS(=O)(=O)C(F)(F)C(F)(F)C(F)(F)C(F)(F)C(F)(F)C(F)(F)C(F)(F)C(F)(F)F	inactive	inactive	inactive	1.52 µM (active)	inactive	inactive	–	–	–
Nc1ccc(N=Nc2ccccc2)cc1	inactive	inactive	inactive	12.6 µM (active)	4.61 µM (active)	inactive	12.6 µM (active)	–	–
CC(=O)C(Cl)C(=O)N(C)C (stereo not drawn)	inactive	inactive	inactive	inactive	inactive	inactive	–	inactive	–
CCOC(=O)CCN(SN(C)C(=O)Oc1cccc2c1OC(C)(C)C2)C(C)C	0.1 µM (active)	0.1 µM (active)	796 nM (active)	12.6 µM (active)	22.4 µM (active)	–	17.8 µM (active)	10 µM (active)	–
NC(=O)C(Cl)Cl	inactive	inactive	inactive	inactive	inactive	inactive	–	inactive	inactive
C[C@@H]1CC2=CC(=O)CC[C@@H]2[C@H]2CC[C@@]3(C)[C@@H](CC[C@]3(C)O)[C@@H]21	inactive	inactive	inactive	–	inactive	inactive	–	–	inactive
CCN1CCC2(CC1)COc1cc3c(cc12)N(C(=O)c1ccc(-c2ccc(-c4nnc(C)o4)cc2C)cc1)CC3	32.8 µM (active)	10.4 µM (active)	inactive	–	inactive	inactive	–	inactive	32.8 µM (active)
c1csc(-c2ccc(-c3cccs3)s2)c1	inactive	inactive	inactive	10 µM (active)	1.12 µM (active)	inactive	17.8 µM (active)	inactive	–

Structure (SMILES)	Potency [1]	Potency [2]	Potency [3]	Potency [4]	Potency [5]	Potency [6]	Potency [7]	Potency [8]	Potency [9]
Cc1cc(C2CC2)nc(Nc2ccccc2)n1	inactive	inactive	inactive	63.3 µM (active)	2.52 µM (active)	inactive	–	inactive	–
CCCCC(CC)COC(=O)c1ccccc1C(=O)OCC(CC)CCCC (stereo not drawn)	inactive	inactive	inactive	9.47 µM (active)	33.6 µM (active)	inactive	14.2 µM (active)	–	–
CC(C)C(Nc1ccc(C(F)(F)F)cc1Cl)C(=O)OC(C#N)c1cccc(Oc2ccccc2)c1 (stereo not drawn)	inactive	inactive	inactive	6.38 µM (active)	–	inactive	9.01 µM (active)	–	–
CSC1=N[C@@](C)(c2ccccc2)C(=O)N1Nc1ccccc1	inactive	inactive	inactive	35.6 µM (active)	–	inactive	–	–	–
CN1[C@@H]2CC[C@H]1CC(O)C2 (stereo partly drawn)	inactive	inactive	inactive	inactive	inactive	inactive	–	inactive	inactive
C=Cc1cccc(CCl)c1	inactive	inactive	inactive	inactive	–	inactive	–	–	inactive
Oc1ccc(Cl)c(Cl)c1	inactive	inactive	inactive	inactive	39.3 µM (active)	inactive	–	–	–
NC1CCC(CC2CCC(N)CC2)CC1 (stereo not drawn)	inactive	inactive	inactive	–	inactive	inactive	–	11.1 µM (active)	35 µM (active)
C=CCBr	inactive	inactive	inactive	inactive	–	inactive	–	inactive	33.6 µM (active)
C[C@]12Cc3cn[nH]c3C[C@@H]1CC[C@@H]1[C@@H]2CC[C@@]2(C)[C@H]1CC[C@]2(C)O	inactive	inactive	inactive	0.977 µM (active)	inactive	inactive	0.776 µM (active)	–	–
O=C(CCCCl)c1ccc(F)cc1	inactive	inactive	inactive	inactive	11.5 µM (active)	inactive	–	inactive	inactive
CCCCCCCc1ccc(O)cc1	inactive	inactive	inactive	35.6 µM (active)	35.6 µM (active)	–	20 µM (active)	–	–
CCOP(=S)(OCC)Oc1cc(C)nc(N(CC)CC)n1	inactive	–	inactive	11.2 µM (active)	3.56 µM (active)	inactive	0.399 µM (active)	0.633 µM (active)	50.2 µM (active)
O=[N+]([O-])c1ccccc1-c1ccccc1	inactive	–	inactive	25.2 µM (active)	1.59 µM (active)	inactive	35.6 µM (active)	inactive	inactive
COP(=S)(OC)Oc1ccc([N+](=O)[O-])c(C)c1	inactive	–	inactive	7.1 µM (active)	1.12 µM (active)	inactive	–	7.1 µM (active)	25.2 µM (active)

Reference: PubChem BioAssay (Tox21)
